“And” between values parts separate entries of the source, which are not always exact repeats. Identical values can stand only once. Inconclusive results are not listed. Where a call stands in place of a potency, no number is given. A structure can be active in one record and inactive in another. The source made the active and inactive calls. Unless noted, the call rests on the fitted dose curve; in most records, active means well fitted curve in the direction sought with a large enough effect in the repeat runs; inconclusive means weak or mixed curves; inactive means no such curve, though single readings can be large; an effect the other way counts as inactive or inconclusive.
experiment: qHTS assay to identify small molecule antagonists of the estrogen related receptor (ERR) signaling pathway from Tox21 library (AID 1224848); details: ERR reporter cell line, luciferase antagonist mode, 18 h; series mostly up to 92.4 µM; further: nearly all actives have a fitted effect of over 50% in size; further: potency means the concentration at half of the fitted maximal effect
In short: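 Screening used an ERR reporter line supplied by NTP, exposed for 18 h at 37 C to library compounds delivered in DMSO. Signal was luciferase luminescence developed with ONE-Glo at room temperature for 30 min.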

Row | Structure (SMILES) | Potency
1 | OB(O)O | inactive
2 | O=[N+]([O-])c1cc(C(F)(F)F)ccc1Cl | inactive
3 | CCCCCCC(=O)O | inactive
4 | OC[C@H]1O[C@@H](Oc2ccc(O)cc2)[C@H](O)[C@@H](O)[C@@H]1O | inactive
5 | COc1ccc2cc3[n+](cc2c1OC)CCc1cc2c(cc1-3)OCO2 | 976 nM (active) and 3.35 µM (active)
6 | CS(=O)(=O)c1ccc(Cl)cc1 | inactive
7 | C1CCCNCC1 | inactive
8 | O=[N+]([O-])c1ccccc1C(F)(F)F | inactive
9 | CC(=O)OC(C)(C)C1CC=C(C)CC1 (stereo not drawn) | inactive
10 | CC(COCC(C)OC(=O)c1ccccc1)OC(=O)c1ccccc1 (stereo not drawn) | inactive
11 | CN=C(NC#N)NCCSCc1nc[nH]c1C | inactive
12 | COC(=O)/C=C\C(=O)OC | inactive
13 | CC1=CC(=O)CC(C)(C)C1 | 14.1 µM (active) and inactive
14 | N#CCC(=O)O | inactive
15 | c1cnc2c(c1)ccc1cccnc12 | 1.23 µM (active) and 1.09 µM (active) and 1.54 µM (active)

experiment: qHTS assay to identify small molecule agonists of the estrogen related receptor (ERR) signaling pathway from Tox21 library (AID 1224849; calls by dose curve; further: nearly all actives have a fitted effect of over 15% in size); details: ERR reporter cell line, ONE-Glo luciferase, 18 h; at 42.5 µM (top of the series)
In short: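 ERR reporter cells (NTP line) pre-incubated 6 hours at 37 C, then exposed to compounds for 18 hours at 37 C. ONE-Glo luciferase luminescence was read after 30 minutes at room temperature.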

Row | Structure (SMILES) | activity change, positive = activation
16 | OC[C@H]1O[C@@H](Oc2ccc(O)cc2)[C@H](O)[C@@H](O)[C@@H]1O | 7.9% (inactive)
17 | COc1ccc2cc3[n+](cc2c1OC)CCc1cc2c(cc1-3)OCO2 | -43.6% (inactive)
18 | COC(=O)/C=C\C(=O)OC | 7.01% (inactive)
19 | O=c1n(CCCN2CCN(c3cccc(Cl)c3)CC2)nc2ccccn12 | -14.9% (inactive)

same assay, conditions: ERR reporter cell line, ONE-Glo luciferase, 18 h; at 92.4 µM (top of the series)

Row | Structure (SMILES) | activity change, positive = activation
20 | OB(O)O | 4.58% (inactive) and 4.55% (inactive)
21 | O=[N+]([O-])c1cc(C(F)(F)F)ccc1Cl | 3.85% (inactive)
22 | CCCCCCC(=O)O | 5.44% (inactive) and -1.64% (inactive)
23 | OC[C@H]1O[C@@H](Oc2ccc(O)cc2)[C@H](O)[C@@H](O)[C@@H]1O | 7.42% (inactive)
24 | COc1ccc2cc3[n+](cc2c1OC)CCc1cc2c(cc1-3)OCO2 | -64.1% (inactive)
25 | CS(=O)(=O)c1ccc(Cl)cc1 | 8.49% (inactive)
26 | C1CCCNCC1 | 1.64% (inactive) and -2.2% (inactive)
27 | O=[N+]([O-])c1ccccc1C(F)(F)F | -5.97% (inactive) and 7.68% (inactive)
28 | CC(=O)OC(C)(C)C1CC=C(C)CC1 (stereo not drawn) | 5.97% (inactive) and -1.38% (inactive)
29 | CC(COCC(C)OC(=O)c1ccccc1)OC(=O)c1ccccc1 (stereo not drawn) | -2.03% (inactive) and -5.66% (inactive)
30 | CN=C(NC#N)NCCSCc1nc[nH]c1C | 2.07% (inactive)
31 | COC(=O)/C=C\C(=O)OC | 2.62% (inactive)
32 | CC1=CC(=O)CC(C)(C)C1 | -82.9% (inactive) and 7.49% (inactive)
33 | O=c1n(CCCN2CCN(c3cccc(Cl)c3)CC2)nc2ccccn12 | -28.6% (inactive)
34 | N#CCC(=O)O | 4.35% (inactive) and -0.59% (inactive)
35 | c1cnc2c(c1)ccc1cccnc12 | -72.1% (inactive) and -45.5% (inactive) and -63.4% (inactive)

experiment: qHTS RealTime-Glo MT Cell Viability Assay in HepG2 cells - 24 hour (AID 1224867); details: RealTime-Glo luminescence; series mostly up to 76.8 µM; further: nearly all actives have a fitted effect of over 50% in size
In short: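 HepG2 cells (600/well) were dispensed with RealTime-Glo reagents, incubated 5 h at 37 °C, then treated with compounds in DMSO for up to 40 h. Nonlytic NanoLuc luminescence reflecting viable cells was read at each stated time point.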

Row | Structure (SMILES) | Potency
36 | COC(=O)CCCCC(=O)OC | inactive
37 | O=C(NCC1CCCCN1)c1cc(OCC(F)(F)F)ccc1OCC(F)(F)F (stereo not drawn) | inactive
38 | OB(O)O | inactive
39 | CCCCCCC(=O)O | inactive
40 | CC(=O)OC/C=C(\C)CCC=C(C)C | inactive
41 | OC[C@H]1O[C@@H](Oc2ccc(O)cc2)[C@H](O)[C@@H](O)[C@@H]1O | inactive
42 | CC1(C)C(=O)N(Cl)C(=O)N1Cl | inactive
43 | Oc1ccc(Cc2ccccc2O)cc1 | inactive
44 | CCCN(CCC)C(=O)SCC | inactive
45 | CS(=O)(=O)c1ccc(Cl)cc1 | inactive
46 | CC[N+](CC)(CC(=O)Nc1c(C)cccc1C)Cc1ccccc1 | inactive
47 | COc1ccc([C@@H]2CC(=O)c3c(O)cc(O[C@@H]4O[C@H](CO[C@@H]5O[C@@H](C)[C@H](O)[C@@H](O)[C@H]5O)[C@@H](O)[C@H](O)[C@H]4O)cc3O2)cc1OC | inactive
48 | C1CCCNCC1 | inactive
49 | NC(=O)NC(N)=O | inactive
50 | O=[N+]([O-])c1ccccc1C(F)(F)F | inactive
51 | CC(=O)OC(C)(C)C1CC=C(C)CC1 (stereo not drawn) | inactive
52 | CCCCCCCC(=O)O | inactive
53 | CC(COCC(C)OC(=O)c1ccccc1)OC(=O)c1ccccc1 (stereo not drawn) | inactive
54 | CN=C(NC#N)NCCSCc1nc[nH]c1C | inactive
55 | CCOC(=O)CC(=O)OCC | inactive
56 | COC(=O)/C=C\C(=O)OC | inactive
57 | CC(=O)CC(=O)N(C)C | inactive
58 | O=c1n(CCCN2CCN(c3cccc(Cl)c3)CC2)nc2ccccn12 | inactive
59 | N#CCC(=O)O | inactive
60 | NC(=O)c1ncn([C@@H]2O[C@H](CO)[C@@H](O)[C@H]2O)n1 | inactive
61 | c1cnc2c(c1)ccc1cccnc12 | inactive

experiment: qHTS RealTime-Glo MT Cell Viability Assay in HEK293 cells - 32 hour (AID 1224868); details: RealTime-Glo luminescence; series mostly up to 76.8 µM; further: nearly all actives have a fitted effect of over 50% in size; further: potency means the concentration at half of the fitted maximal effect
In short: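 HEK293 cells seeded with NanoLuc/prosubstrate reagent, rested 5 h at 37 C, then dosed and kept at 37 C up to 40 h. Nonlytic real-time luminescence from viable cells read at 0, 8, 16, 24, 32 and 40 h.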

Row | Structure (SMILES) | Potency
62 | COC(=O)CCCCC(=O)OC | inactive
63 | O=C(NCC1CCCCN1)c1cc(OCC(F)(F)F)ccc1OCC(F)(F)F (stereo not drawn) | inactive
64 | CCCCCNCCCCC | inactive
65 | OB(O)O | inactive
66 | C=C(C)CC(C)(C)C | inactive
67 | O=[N+]([O-])c1cc(C(F)(F)F)ccc1Cl | inactive
68 | CCCCCCC(=O)O | inactive
69 | CC(=O)OC/C=C(\C)CCC=C(C)C | inactive
70 | OC[C@H]1O[C@@H](Oc2ccc(O)cc2)[C@H](O)[C@@H](O)[C@@H]1O | inactive
71 | CC1(C)C(=O)N(Cl)C(=O)N1Cl | inactive
72 | CC(=O)c1nccs1 | inactive
73 | COc1ccc2cc3[n+](cc2c1OC)CCc1cc2c(cc1-3)OCO2 | 4.93 µM (active) and 10.7 µM (active)
74 | CC(O)CNCC(C)O (stereo not drawn) | inactive
75 | Cc1ccccc1Cl | inactive
76 | CO[Si](CCCNCCN)(OC)OC | inactive
77 | Oc1ccc(Cc2ccccc2O)cc1 | 19.7 µM (active)
78 | CCCN(CCC)C(=O)SCC | inactive
79 | CS(=O)(=O)c1ccc(Cl)cc1 | inactive
80 | CC[N+](CC)(CC(=O)Nc1c(C)cccc1C)Cc1ccccc1 | inactive

Row | Structure (SMILES) | Potency
81 | COc1ccc([C@@H]2CC(=O)c3c(O)cc(O[C@@H]4O[C@H](CO[C@@H]5O[C@@H](C)[C@H](O)[C@@H](O)[C@H]5O)[C@@H](O)[C@H](O)[C@H]4O)cc3O2)cc1OC | inactive
82 | C1CCCNCC1 | inactive
83 | NC(=O)NC(N)=O | inactive
84 | O=[N+]([O-])c1ccccc1C(F)(F)F | inactive
85 | CC(=O)OC(C)(C)C1CC=C(C)CC1 (stereo not drawn) | inactive
86 | CCCCCCCC(=O)O | inactive
87 | Cc1ccncc1 | inactive
88 | COc1c(Cl)ccc(Cl)c1C(=O)O | inactive
89 | CN=C(NC#N)NCCSCc1nc[nH]c1C | inactive
90 | OCC(O)CS (stereo not drawn) | inactive
91 | CCOC(=O)CC(=O)OCC | inactive
92 | COC(=O)/C=C\C(=O)OC | inactive
93 | CC1=CC(=O)CC(C)(C)C1 | inactive
94 | CC(=O)CC(=O)N(C)C | inactive
95 | O=c1n(CCCN2CCN(c3cccc(Cl)c3)CC2)nc2ccccn12 | 13.8 µM (active) and 9.52 µM (active)
96 | N#CCC(=O)O | inactive
97 | NC(=O)c1ncn([C@@H]2O[C@H](CO)[C@@H](O)[C@H]2O)n1 | inactive
98 | c1cnc2c(c1)ccc1cccnc12 | 3.5 µM (active) and 7.76 µM (active)

Source: PubChem BioAssay (Tox21)
